Molecules are shown by their SMILES. Records with an inconclusive call do not appear. A call without a number means that no potency is given here. Calls of active or inactive are those of the source. Calls follow the shape of the dose curve; as a rule, active = well fitted cell-killing curve with a large enough effect in the repeat runs; inconclusive = weak or mixed curves, or effect the other way; inactive = flat fitted curve, though single readings scatter.
Potency is read from the fitted curve at half-maximal effect.

The assay is described as follows: qHTS RealTime-Glo MT Cell Viability Assay in HepG2 cells - 40 hour (AID 1224870). Also: nearly all actives have a fitted effect of over 50% in size. The note with it: RealTime-Glo luminescence; series mostly up to 76.8 µM. An excerpt:
National Center for Advancing Translational Sciences [NCATS]
NIH Chemical Genomics Center [NCGC]
U.S. Environmental Protection Agency [EPA]
National Institutes of Environmental Health Sciences [NIEHS]
National Toxicology Program [NTP]
U.S. Food and Drug Administration [FDA]
Measure of cell viability is critical in the cell-base assay. Analysis of cell viability is necessary for the characterization of cell responses to cytotoxic drugs and environmental stress. A RealTime-Glo MT Cell Viability Assay to monitor cell viability in real time of continues cell culture during 40 hours of compound treatment was used to screen Tox21 10K library compounds in HepG2 cells. The RealTime-Glo MT Cell Viability Assay is a nonlytic, homogeneous, bioluminescent method to measure cell viability in real time using a simple, plate-based method. The assay involves adding NanoLuc luciferase and a cell-permeant prosubstrate to cells in culture. Viable cells reduce the proprietary prosubstrate to generate a substrate for NanoLuc luciferase. This substrate diffuses from cells into the surrounding culture medium, where it is rapidly used by the NanoLuc Enzyme to produce a luminescent signal. The signal correlates with the number of viable cells, making the assay well suited for cytotoxicity studies.
Tox21 Assay Protocol Summary:
The mixture of HepG2 cell suspension and reagents were dispensed at 600cells/6 ul/well in 1536-well tissue culture treated black solid bottom plates using a Multidrop dispenser. After the assay plates were incubated at a 37 C/5% CO2 incubator for 5 hours, 23 nL of compounds dissolved in DMSO, positive and negative controls was transferred to the assay plate by a pintool work station. The plates were incubated at 37 C for 40 hours. The luminescence intensity were measured at 0h, 8h, 16h, 24h, 32h and 40h time points using ViewLux plate reader during compound treatment.
(In general: qHTS replaces the single test concentration by a dilution series.)
`Cc1cccc(N(C)C(=S)Oc2ccc3c(c2)C2CCC3C2)c1` (stereo not given): the Potency result was “inactive”.

Turning to `On1ccccc1=S`, the Potency was 0.485 µM (active).

Consider `CCCCCCCC[N+](CCCCCCCC)(CCCCCCCC)CCCCCCCC`, for which the Potency was 24.5 µM (active).

As for `O=C(Nc1ccc(Oc2ccc(Cl)cc2)c(Cl)c1)c1cc(I)cc(I)c1O`, the Potency result was “inactive”.

With `NC(=O)C1(N2CCCCC2)CCN(CCCN2c3ccccc3CCc3ccc(Cl)cc32)CC1`, the Potency was 23.9 µM (active).

Regarding `Oc1ccc2cc(SSc3ccc4cc(O)ccc4c3)ccc2c1`, the Potency result is “inactive”.

Take `CSc1ccc(/C=C2/C(C)=C(CC(=O)O)c3cc(F)ccc32)cc1`: the Potency result was “inactive”.

Consider `CCCC1O[C@@H]2C[C@H]3[C@@H]4CCC5=CC(=O)C=C[C@]5(C)[C@H]4[C@@H](O)C[C@]3(C)[C@]2(C(=O)CO)O1` (stereo not given in full), for which the Potency entry was “inactive”.

As for `CC(C)CCCCCCCCCCCCCCC(=O)O`, the Potency entry is “inactive”.

Consider `C/C(=C(/OCCOc1ccc(Cl)cc1)c1ccc(Cl)cc1Cl)n1ccnc1`, for which the Potency result was “inactive”.

With `CN(C)c1ccc(SC#N)cc1`, the Potency entry is “inactive”.

Turning to `CCCCCCCCn1sc(Cl)c(Cl)c1=O`, the Potency is 6.92 µM (active).

Take `CCCCCCC[N+](CC)(CC)CCCCc1ccc(Cl)cc1`: the Potency was 23.9 µM (active).

As for `O=S1(=O)CC(Cl)(Cl)C(Cl)(Cl)C1`, the Potency was 6.16 µM (active).

On to `Oc1ccc(N=Nc2ccccc2)cc1`, for which the Potency entry was “inactive”.

As to `Clc1ccc2cc3ccccc3cc2c1`, the Potency entry was “inactive”.

`CCCCC(CC)CN=C(N)NC(N)=NCCCCCCN=C(N)NC(N)=NCC(CC)CCCC` (stereo not given): the Potency was 8.49 µM (active).

For `O=[N+]([O-])c1cc([N+](=O)[O-])c2ccc(S(=O)(=O)O)cc2c1O`, the Potency result is “inactive”.

With `Clc1ccc2nsnc2c1NC1=NCCN1`, the Potency entry is “inactive”.

With `Oc1cccc(-c2c3nc(c(-c4cccc(O)c4)c4ccc([nH]4)c(-c4cccc(O)c4)c4nc(c(-c5cccc(O)c5)c5ccc2[nH]5)CC4)C=C3)c1`, the Potency result is “inactive”.

Turning to `CCCCCCCC/C=C\CCCCCCCCOCCO`, the Potency result was “inactive”.

Take `Oc1ccc2c(c1)-c1ccccc1C2`: the Potency entry is “inactive”.

As for `CCCCN1CCCC[C@H]1C(=O)Nc1c(C)cccc1C`, the Potency result is “inactive”.

Turning to `CCCCc1oc2ccc(NS(C)(=O)=O)cc2c1C(=O)c1ccc(OCCCN(CCCC)CCCC)cc1`, the Potency was 9.52 µM (active).

As for `CC1(C)CCC(C)(C)c2cc(C(=O)Nc3ccc(C(=O)O)cc3)ccc21`, the Potency entry was “inactive”.

Take `CN(C)CCCOC1(Cc2ccccc2)CCCCCC1`: the Potency entry was “inactive”.

For `CCCCCCCCCCn1cc[n+](CCCCCCCCCC)c1C`, the Potency is 19.5 µM (active).

In the case of `Oc1cccc2cc3cccc(O)c3c(O)c12`, the Potency entry is “inactive”.

Consider `Cc1cccc(S(=O)(=O)O)c1C`, for which the Potency result is “inactive”.

For the molecule `C=CC(=O)OCC(CO)(COCC(COC(=O)C=C)(COC(=O)C=C)COC(=O)C=C)COC(=O)C=C`, the Potency is 4.31 µM (active).

`O=C(Oc1ccccc1)c1ccccc1C(=O)Oc1ccccc1`: the Potency result is “inactive”.

For the molecule `[O-][n+]1ccccc1SSc1cccc[n+]1[O-]`, the Potency is 0.165 µM (active).

Turning to `Cc1cc(C2CCCCC2)n(O)c(=O)c1`, the Potency entry is “inactive”.

Consider `Cc1oc(-c2ccccc2)nc1CCC(=O)c1ccc(CC2SC(=O)NC2=O)cc1` (stereo not given), for which the Potency entry was “inactive”.

Regarding `C/C=C(\C)C(=O)OCc1ccccc1`, the Potency entry was “inactive”.

For `Oc1c(Cl)cc(Cl)c2cccnc12`, the Potency result was “inactive”.

As for `Cc1cc(O)c(C(C)(C)C)cc1Sc1cc(C(C)(C)C)c(O)cc1C`, the Potency was 48.9 µM (active).

Take `COC(=O)c1cc(Cl)ccc1OC`: the Potency result was “inactive”.

With `C=CC(=O)OCCn1c(=O)n(CCOC(=O)C=C)c(=O)n(CCOC(=O)C=C)c1=O`, the Potency is 19.5 µM (active).

Regarding `NNc1nc(-c2ccccc2)cs1`, the Potency entry was “inactive”.
